The values that follow come from PubChem BioAssay (NCI).

The structures appear in SMILES notation. Compounds without any hit were thinned out: in the full panel of roughly 83,000, 20% have a hit.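 Plates (96-well) were seeded with cells, treated with compound at one concentration, and incubated for 48 hours before percent growth was determined.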 Unmarked numbers belong to inactive results. The source made the active and inactive calls. Rule for the calls: active = growth percent below 10; inactive = the rest.

What all share (experiment): NCI-60 one-dose screen, 48 h (100 = growth as untreated, 0 = no growth, -100 = all killed)
For one assay, the system named is HCT-15 colon. The settings on record: 10 µM.
The next assay has as its system HT29 colon. The settings on record: 10 µM.
Another assay concerns SNB-75 CNS. The settings on record: 10 µM.
Another assay relates to U251 CNS. The note with it: 10 µM.
The next assay relates to PC-3 prostate. The settings on record: 10 µM.
The test system of the next assay is SK-MEL-5 melanoma. The note with it: 10 µM.
The subject of a further assay is LOX IMVI melanoma. The settings on record: 10 µM.
The test system of another assay is SK-MEL-28 melanoma. The note with it: 10 µM.
The next assay deals with UACC-62 melanoma. The note with it: 10 µM unless noted.

Take `CN(C)CCC(=O)c1ccc(O)cc1`: the growth was 104% in the assay on HCT-15 colon; 105% with HT29 colon; 93.7% in the assay on SNB-75 CNS; 100% in the assay on U251 CNS; 106% in the assay with PC-3 prostate; 99.9% with SK-MEL-5 melanoma. Moreover, the values for the growth with LOX IMVI melanoma and in the assay with SK-MEL-28 melanoma were 97.2% and 110%, respectively.

Take `COc1cccc(/C=N/NC(=S)NC2CC3CCC2C3)c1O` (configuration not stated): the growth in the assay with HCT-15 colon was 26.8%; in the assay with HT29 colon it was 93.6%; in the assay with SNB-75 CNS, 5.33% (active); in the assay with U251 CNS, 42.2%; with PC-3 prostate it was 64.8%; in the assay with SK-MEL-5 melanoma, 67.8%. Further, the growth is 67.7% in the assay with UACC-62 melanoma, 44.2% in the assay with LOX IMVI melanoma and 67.6% with SK-MEL-28 melanoma.

As to `CC(=O)Cc1cc(-c2cc(CC(C)=O)[nH]n2)n[nH]1`, the growth in the assay with HCT-15 colon was 99.4%; in the assay with HT29 colon, 102%; in the assay with SNB-75 CNS it was 87.1%; in the assay with U251 CNS it was 97.7%; with PC-3 prostate, 96.7%; with SK-MEL-5 melanoma, 99.6%. Besides, the growth was 90.3% in the assay with UACC-62 melanoma, 96.3% with LOX IMVI melanoma and 107% in the assay on SK-MEL-28 melanoma.

In the case of `Cc1cccc(C(=O)N(C(C)C)C(C)C)c1`, the growth in the assay with HCT-15 colon is 96.7%; in the assay with HT29 colon it was 92.8%; in the assay on SNB-75 CNS, 95%; with U251 CNS, 92.5%; with PC-3 prostate, 92.8%; with SK-MEL-5 melanoma, 95.3%. Further, the results for the growth in the assay with UACC-62 melanoma, in the assay with LOX IMVI melanoma and in the assay on SK-MEL-28 melanoma were 96.5%, 96.1% and 103%, respectively.

On to `c1ccc(/C(=N\N=C(/c2ccccc2)c2cccs2)c2cccs2)cc1`, for which the growth with HCT-15 colon is 92.4%; in the assay on HT29 colon, 95.4%; in the assay with SNB-75 CNS, 89%; with U251 CNS, 103%; with PC-3 prostate it was 99.8%; in the assay on SK-MEL-5 melanoma, 101%. Besides, the growth in the assay with LOX IMVI melanoma was 88.4%; in the assay on SK-MEL-28 melanoma, 108%.

As to `O=C(NCO)c1ccccc1`, the growth in the assay on HCT-15 colon was 101%; in the assay with HT29 colon it was 109%; in the assay on SNB-75 CNS, 89.8%; with U251 CNS, 105%; with SK-MEL-5 melanoma, 111%; in the assay on UACC-62 melanoma, 93.8%. Moreover, the growth in the assay on LOX IMVI melanoma and in the assay with SK-MEL-28 melanoma was 105% each time.

Regarding `NCCC(=O)c1ccc(Cl)cc1`, the growth in the assay on HCT-15 colon is 107%; in the assay with HT29 colon, 106%; in the assay with SNB-75 CNS, 96.1%; with U251 CNS, 105%; in the assay on PC-3 prostate, 97.2%; with SK-MEL-5 melanoma, 99.5%. The growth was 112% in the assay with UACC-62 melanoma, 106% with LOX IMVI melanoma and 109% with SK-MEL-28 melanoma.

Regarding `CC(C)=C(NC(=O)c1ccccc1)C(=O)O`, the growth in the assay on HCT-15 colon was 104%; in the assay on HT29 colon, 99.6%; in the assay with SNB-75 CNS it was 108%; with U251 CNS, 114%; in the assay on PC-3 prostate, 87.8%; with SK-MEL-5 melanoma, 99%. For the same compound, the growth is 101% in the assay on LOX IMVI melanoma and 108% in the assay with SK-MEL-28 melanoma.

Consider `OC1OC(COC(c2ccccc2)(c2ccccc2)c2ccccc2)C(O)C(O)C1O` (configuration not stated), for which the growth with HCT-15 colon is 98.6%; with HT29 colon, 110%; in the assay with SNB-75 CNS, 72%; in the assay on U251 CNS it was 91%; in the assay with SK-MEL-5 melanoma it was 100%; in the assay on UACC-62 melanoma it was 85.5%. The growth in the assay with LOX IMVI melanoma is 93.6%; with SK-MEL-28 melanoma it was 91.4%.

On to `c1c(-c2cc(C3CC3)[nH]n2)n[nH]c1C1CC1`, for which the growth was 103% in the assay on HCT-15 colon; 98.7% in the assay on HT29 colon; 112% with SNB-75 CNS; 95.2% in the assay with U251 CNS; 98.1% in the assay on PC-3 prostate; 82.1% in the assay on SK-MEL-5 melanoma. The growth was 87.2% in the assay with UACC-62 melanoma, 77.8% in the assay on LOX IMVI melanoma and 100% in the assay on SK-MEL-28 melanoma.

Regarding `CS(=O)CC1=NC(=N)N=C1CS(C)=O` (configuration not stated), the growth was 102% with HCT-15 colon; 109% in the assay with HT29 colon; 97.7% in the assay with SNB-75 CNS; 98.1% in the assay with U251 CNS; 98.7% in the assay with PC-3 prostate; 99.3% with SK-MEL-5 melanoma. The growth in the assay with UACC-62 melanoma is 98.4%; in the assay with LOX IMVI melanoma it was 96.7%; in the assay on SK-MEL-28 melanoma it was 108%.

For `CCOC(=O)c1cc(/C=C/c2cccc(Cl)c2)on1`, the growth was 64.8% in the assay on HCT-15 colon; 78.8% with HT29 colon; 87.4% in the assay with SNB-75 CNS; 87.5% in the assay on U251 CNS; 85.1% in the assay with PC-3 prostate; 96.9% with SK-MEL-5 melanoma. The growth with UACC-62 melanoma was 78.8%; in the assay with LOX IMVI melanoma, -3.76% (active); in the assay on SK-MEL-28 melanoma, 104%.

With `S=C(Nc1ccccc1)N1CCCCC1`, the growth in the assay on HCT-15 colon was 105%; in the assay with HT29 colon, 102%; with SNB-75 CNS it was 99.5%; with U251 CNS, 96.2%; in the assay on PC-3 prostate, 96.4%; in the assay on SK-MEL-5 melanoma it was 97%. The growth is 90.5% in the assay on UACC-62 melanoma, 96.6% in the assay on LOX IMVI melanoma and 103% in the assay with SK-MEL-28 melanoma.

With `CC(=O)CC(=O)N(C)C`, the growth is 95.1% in the assay with HCT-15 colon; 97.8% in the assay with HT29 colon; 80.1% with SNB-75 CNS; 100% in the assay on U251 CNS; 92.8% with PC-3 prostate; 93.7% in the assay on SK-MEL-5 melanoma. Also, the growth in the assay with UACC-62 melanoma is 88.8%; in the assay on LOX IMVI melanoma, 94.1%; with SK-MEL-28 melanoma, 105%.

On to `O=[N+]([O-])c1ccc(-c2noc(-c3cccs3)n2)cc1`, for which the growth is 84% in the assay on HCT-15 colon; 92.5% in the assay with HT29 colon; 83.2% in the assay on SNB-75 CNS; 86.5% in the assay with U251 CNS; 90.3% in the assay on PC-3 prostate; 83.5% in the assay with SK-MEL-5 melanoma. Moreover, the results for the growth in the assay with UACC-62 melanoma, in the assay with LOX IMVI melanoma and in the assay with SK-MEL-28 melanoma were 76.6%, 86% and 99.5%, respectively.

As to `Cc1ccc(C)n1-c1ccsc1C(=O)NNC(=O)CCl`, the growth is 88.8% with HCT-15 colon; 106% in the assay on HT29 colon; 112% in the assay with SNB-75 CNS; 95.6% in the assay with U251 CNS; 93.4% in the assay on PC-3 prostate; 85.8% in the assay on SK-MEL-5 melanoma. For the same compound, the values for the growth in the assay with UACC-62 melanoma, with LOX IMVI melanoma and in the assay with SK-MEL-28 melanoma were 82.7%, 16.4% and 111%, respectively.

With `Clc1ccc(-c2nnc(-c3cccc4ccccc34)o2)cc1`, the growth with HCT-15 colon was 80.1%; with HT29 colon, 89.3%; with SNB-75 CNS it was 76.8%; in the assay with U251 CNS, 90.2%; with PC-3 prostate it was 82.4%; in the assay with SK-MEL-5 melanoma, 93.7%. In addition, the growth in the assay with LOX IMVI melanoma was 84.2%; with SK-MEL-28 melanoma, 107%.
